Source: PubChem BioAssay (National Center for Advancing Translational Sciences (NCATS))
GLP-1R inv ag – GLP-1 receptor (human) inverse agonism; P43220; HEK293 GLP-1R CRE-luciferase, luminescence, 24 h; GLP-1R form is constitutively active; Potency, µM (highest dose often 38.3 µM), inactives show at the highest dose activity change, negative = inhibition, most hits filed as inhibitors; actives 1.6% (n = 410,000); AID 624417; note: % is set by controls: 0 for no effect and ±100 for the full control effect; nearly all actives have a fitted effect of over 55% in size
Target sequence (P43220 whole entry, looked up): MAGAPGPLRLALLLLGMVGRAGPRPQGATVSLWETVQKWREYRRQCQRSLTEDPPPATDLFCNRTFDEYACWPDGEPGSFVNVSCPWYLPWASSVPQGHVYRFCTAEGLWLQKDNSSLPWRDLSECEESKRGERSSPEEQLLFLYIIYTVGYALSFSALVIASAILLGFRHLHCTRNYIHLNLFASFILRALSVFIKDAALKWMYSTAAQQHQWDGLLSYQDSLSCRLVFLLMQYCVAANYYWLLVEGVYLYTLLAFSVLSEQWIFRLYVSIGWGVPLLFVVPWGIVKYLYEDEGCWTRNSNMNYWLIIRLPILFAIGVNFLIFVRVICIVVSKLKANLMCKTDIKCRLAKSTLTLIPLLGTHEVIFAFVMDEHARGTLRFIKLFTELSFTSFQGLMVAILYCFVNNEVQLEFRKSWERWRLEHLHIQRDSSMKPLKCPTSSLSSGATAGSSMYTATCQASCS
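Inverse agonists were sought by their lowering of basal cAMP reporter luciferase output in HEK293 cells stably carrying constitutively active human GLP-1R, after 24 h compound treatment.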
PTHR1 ag – PTHR1 (human) receptor agonism | Q03431 | Potency, µM (series often up to 115 µM), for inactives: top-dose activation, usual class: activators | HEK293 GP2 PTHR1 cells, GloSensor cAMP luminescence, 1 h | actives 0.075% (n = 410,000) | AID 743266; note: nearly all actives have a fitted effect of over 55% in size
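HEK-293-derived GP2 cells expressing PTHR1 and a GloSensor cAMP reporter, 3,000/well, plated overnight, given luciferin plus IBMX (each 0.5 mM as added) for 1 h at 37 °C, then compound for 1 h at 37 °C. Luminescence was read after 15 min at room temperature.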
HEK293 tox – cytotoxicity counter-screen for GLP-1 receptor inverse agonists; actives 0.13% (n = 410,000); Potency, µM (titrated, usually from 38.3 µM), without a hit: top-dose activity change, negative = inhibition, usual class: inhibitors; HEK293 cAMP-luciferase reporter cells, luminescence, 24 h; AID 624418;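 note: loss of luciferase light is scored as toxicity; % is set by controls: 0 for no effect and ±100 for the full control effect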
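A 23 nL compound transfer followed 12 hours of cell culture at 37 deg C; exposure then lasted 24 hr. Luciferase assay detection reagent was dispensed and plates read for luminescence after a 12 min room-temperature wait.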
GLP1R ag – GLP-1 receptor (human) agonism. HEK293 GLP-1R CRE-luciferase, luminescence, 4-6 h; cells express a hypersensitive GLP-1R form. Potency, µM (titrated, usually from 45.6 µM), without a hit: top-dose activation, hits mostly activators. actives 0.007% (n = 380,000). AID 624172; note: % of control where 0% means no effect
The depositor's hits bear a star; i = inactive; ? = inconclusive; · = not tested or not shown; [ ] = dose if it differs, or a comment. A selection: hits, their analogues and other compounds. The true share with any hit is near 1.7%. Calls come from the whole dose curve; as a rule, active = well fitted curve in the direction sought with a large enough effect; inconclusive = small, poorly fitted or top-dose-only effect, or another doubt; inactive = no such curve, though single readings can be large; an effect the other way counts as inactive or inconclusive. Potency is the fitted concentration of half-maximal effect.

SMILES	GLP-1R inv ag	PTHR1 ag	HEK293 tox	GLP1R ag
CN(C)c1ccc(C(=O)Nc2sc(Nc3ccccc3)nc2C(N)=O)cc1	4.2%	i	48.8%	·
COc1cccc(C(=O)N2c3cc(C)ccc3OCC2C(C)(C)C)c1 (stereo unspecified)	11.3%	-25.7%	-1.6%	0.7%
O=C(Nc1ccc(Cl)c(S(=O)(=O)N2CCOCC2)c1)c1cc2ccccc2oc1=O	13.1%	-25.3%	-0.2%	0.4%
Cc1cccc(NC(=S)NC(C)(C)CC(C)(C)C)c1	10µM*	-47.8%	?	21.5%
CC(C)CC(N)c1cn([C@@H](CCC(=O)O)C(=O)N2CCNCC2)nn1 (stereo partly specified)	11.5%	-18.2%	8.1%	8.1%
CCCn1c(CCC(=O)Nc2cc(OC)cc(OC)c2)nc2cccnc21	11.1%	i	5.7%	·
c1ccc(C[C@H]2CNCCN2CCc2cccc3ccccc23)cc1	11.2µM*	-15.7%	-23.4%	6.4%
CCN(CC)c1ccc(NC(=O)c2c(C)nn(-c3ccc(F)cc3)c2-n2cccc2)c(C)c1	5.01µM*	-35.6%	-9.3%	0.7%
CC(=O)N(C(C)=O)c1nc(-c2ccccc2)cn1/N=C/c1ccccc1	7.94µM*	-19.7%	?	0.8%
COc1cccc(C(=O)C2CCCN(Cc3cn[nH]c3C3CCCCC3)C2)c1 (stereo unspecified)	10µM*	-5.2%	-6.8%	14.2%
CCc1cccc(NC(=O)c2oc3ccc4c(c3c2C)C(=O)CC(C)(C)O4)c1	?	i	-8.7%	·
COc1cc2c(cc1NC(=O)C(C)NCc1ccccc1)oc1ccccc12 (stereo unspecified)	11.2µM*	-1.9%	34.1%	15.3%
Cc1cc(Cl)c(OCCOCCN2CCN(C)CC2)c(Br)c1	?	i	-15.8%	11.6%
Cc1cc2oc(=O)c(CC(=O)NCCc3ccccc3)c(C)c2c2occ(C(C)(C)C)c12	10µM*	i	-2.3%	·
S=C(NCc1cccs1)Nc1cccc2ccccc12	?	-11.9%	-7.8%	4.4%
O=C(CCC1CCCC1)N1CCc2c([nH]c3ccccc23)C1c1ccc(Cl)cc1 (stereo unspecified)	3.16µM*	i	12.8%	·
CN(C)c1ccc(/C=N/Nc2nc3ccccc3o2)cc1	3.55µM*	-28.3%	-21.5%	-0.4%
Cc1ccc(NC(=O)c2ccc(NC(=O)N3CCSc4ncccc43)cc2)cc1Cl	-17.7%	-6.8%	0.6%	·
COc1ccc2oc(=O)cc(CN3CCN(c4ccc(F)cc4)CC3)c2c1	-14.0%	i	13.5%	·
CCOC(=O)c1ccc(NC(=O)Cn2c(C)nc3c(sc(=S)n3CC)c2=O)cc1	-6.5%	-33.7%	5.4%	-0.3%
CC(NCC(O)COCc1ccc(Cl)cc1)c1ccccc1 (stereo unspecified)	?	-0.7%	-4.1%	-0.3%
c1ccc(-c2csc3ncnc(NCc4ccccn4)c23)cc1	-6.2%	-63.5%	-6.4%	-2.4%
Nc1nc(-c2cccc(Br)c2)cs1	2.6%	5.62µM*	1.5%	-3.7%
Cc1ccc(S(=O)(=O)N2CCCCC2)cc1C(=O)N(CCc1ccccc1)Cc1ccccc1	4.47µM*	-3.3%	10.3%	-5.8%
COc1ccc(S(=O)(=O)N(CC(=O)N(C)Cc2ccccc2)c2ccc(Cl)cc2)cc1	?	-14.4%	-10.5%	-4.6%
Cc1ccc(Cn2c(SCc3ccc(C(=O)NC4CCCCC4)cc3)nc3ccncc32)cc1	?	-36.9%	-9.2%	·
Nc1nc2c(ncn2[C@H]2C[C@H](O)[C@@H](CO)O2)c(=O)[nH]1	3.4%	-27.9%	2.2%	5.6%
COc1cc(CCc2ccccc2)c(C(=O)O)c(O)c1CC=C(C)C	10µM*	-92.1%	-10.9%	-0.8%
